Experimental data from ChEMBL document CHEMBL5606460, “ASAP - DENV-2 NS2B-NS3 protease fluorescence single point” (2024).
The whole screen tested about 2,000 compounds, of which about 110 (5.5%) showed an effect of 50% or more. The full list was thinned out, with strong results kept by preference.

Target: Genome polyprotein (dengue virus type 2) (UniProt P29990)
[1] = Thailand/16681/1984, Concentration 25.0 uM, Number of replicates 1.0

**Q.** What does the source list for `Cc1c(C2CCNCC2)cnn1Cc1nnc(-c2ccccc2)o1`?
**A.** inhibition (Thailand/16681/1984, Concentration 49.5 uM, Number of replicates 2.0, Standard deviation 2.3622904402078886 %): -2.18%; inhibition (Thailand/16681/1984, Concentration 99.01 uM, Number of replicates 2.0, Standard deviation 1.8884466143634908 %): -1.86%; inhibition (Thailand/16681/1984, Concentration 198.0 uM, Number of replicates 2.0, Standard deviation 1.0159128732525171 %): -0.491%

**Q.** `Cc1cccc(NC(=O)CNC(=O)C2CCN(c3ccc(C=O)cc3)CC2)c1C` was tested. Which inhibition [1] did it give?
**A.** 13%

**Q.** How did the inhibition (Thailand/16681/1984, Concentration 49.95 uM, Number of replicates 2.0, Standard deviation 1.1262325758678584 %) turn out when `Cc1cc(CO)c2cccc(Nc3cc(O)[nH]n3)c2n1` was run?
**A.** 32.3%

**Q.** And the inhibition (Thailand/16681/1984, Concentration 99.9 uM, Number of replicates 2.0, Standard deviation 0.556697154318326 %)?
**A.** 51.5%

**Q.** Which inhibition (Thailand/16681/1984, Concentration 49.95 uM, Number of replicates 2.0, Standard deviation 1.546456211659181 %) does the source give for `Cc1cc(CO)c2cccc(NC(=O)COc3cccc(CN)c3)c2n1` here?
**A.** 9.18%

**Q.** What about the inhibition (Thailand/16681/1984, Concentration 99.9 uM, Number of replicates 2.0, Standard deviation 0.8863913825569767 %) of the same compound?
**A.** 7.18%

**Q.** How did the inhibition (Thailand/16681/1984, Concentration 49.95 uM, Number of replicates 2.0, Standard deviation 1.2018993187616485 %) turn out when `Cc1cc(CO)c2cccc(NC(=O)Cc3cccc(CN)c3)c2n1` was run?
**A.** 15.4%

**Q.** And the inhibition (Thailand/16681/1984, Concentration 99.9 uM, Number of replicates 2.0, Standard deviation 0.39117400474888586 %)?
**A.** 23.6%

**Q.** How did the inhibition (Thailand/16681/1984, Concentration 49.95 uM, Number of replicates 2.0, Standard deviation 0.9388389208439332 %) turn out when `Cc1cc(CO)c2cccc(Cc3ccccc3NC(=O)[C@@H](N)CC(N)=O)c2n1` was run?
**A.** 28.9%

**Q.** What about the inhibition (Thailand/16681/1984, Concentration 99.9 uM, Number of replicates 2.0, Standard deviation 1.1783962129832455 %) of the same compound?
**A.** 59.7%

**Q.** `Cc1cc(CO)c2cccc(CC(=O)Nc3cc(O)[nH]n3)c2n1` was tested. Which inhibition (Thailand/16681/1984, Concentration 49.95 uM, Number of replicates 2.0, Standard deviation 0.30186854167697036 %) did it give?
**A.** 9.85%

**Q.** What about the inhibition (Thailand/16681/1984, Concentration 99.9 uM, Number of replicates 2.0, Standard deviation 0.4943454438060974 %) of the same compound?
**A.** 27.1%

**Q.** How did the inhibition (Thailand/16681/1984, Concentration 99.9 uM, Number of replicates 2.0, Standard deviation 1.2808103574664134 %) turn out when `Cc1cc(Cl)c2cccc(NC(=O)[C@@H]3CCCC[C@H]3N)c2n1` was run?
**A.** -9.95%

**Q.** Which inhibition (Thailand/16681/1984, Concentration 49.95 uM, Number of replicates 2.0, Standard deviation 3.3658560886244877 %) does the source give for `Cc1cc(CO)c2cccc(NC(=O)[C@@H](N)CCN)c2n1` here?
**A.** -1.14%

**Q.** What about the inhibition (Thailand/16681/1984, Concentration 99.9 uM, Number of replicates 2.0, Standard deviation 3.0766976877592507 %) of the same compound?
**A.** -5.81%

**Q.** With `Cc1cc(CO)c2cccc(Nc3cc(C)on3)c2n1` as the compound, how does the inhibition (Thailand/16681/1984, Concentration 49.95 uM, Number of replicates 2.0, Standard deviation 1.3194982141200182 %) read?
**A.** 1.66%

**Q.** And the inhibition (Thailand/16681/1984, Concentration 99.9 uM, Number of replicates 2.0, Standard deviation 1.2714193652686099 %)?
**A.** 2.71%

**Q.** `Cc1cc(CO)c2cccc(NC(=O)[C@@H](N)CC(N)=O)c2n1` was tested. Which inhibition (Thailand/16681/1984, Concentration 49.95 uM, Number of replicates 2.0, Standard deviation 1.8295341709834483 %) did it give?
**A.** -3.67%

**Q.** And the inhibition (Thailand/16681/1984, Concentration 99.9 uM, Number of replicates 2.0, Standard deviation 6.049352845396267 %)?
**A.** -1.2%

**Q.** Which inhibition (Thailand/16681/1984, Concentration 49.95 uM, Number of replicates 2.0, Standard deviation 0.0008200090846279543 %) does the source give for `Cc1cc(Cl)c2cccc(NC(=O)CCN)c2n1` here?
**A.** 99.2%

**Q.** And the inhibition (Thailand/16681/1984, Concentration 99.9 uM, Number of replicates 2.0, Standard deviation 0.04112992935002318 %)?
**A.** 98.9%

**Q.** Which results are given for `Cc1cc(CO)c2cccc(NC(=O)CCN)c2n1`?
**A.** inhibition (Thailand/16681/1984, Concentration 49.95 uM, Number of replicates 2.0, Standard deviation 0.675365146636023 %): 28.7%; inhibition (Thailand/16681/1984, Concentration 99.9 uM, Number of replicates 2.0, Standard deviation 0.4014376052982588 %): 91.2%

**Q.** How did the inhibition (Thailand/16681/1984, Concentration 49.95 uM, Number of replicates 2.0, Standard deviation 1.1804730410904682 %) turn out when `Cc1cc(CO)c2cccc(Cc3ccccc3NC(=O)[C@H](N)CCO)c2n1` was run?
**A.** -2.49%

**Q.** What about the inhibition (Thailand/16681/1984, Concentration 99.9 uM, Number of replicates 2.0, Standard deviation 1.1029287785847963 %) of the same compound?
**A.** -0.758%

**Q.** Which inhibition [1] does the source give for `Cc1nc(Cl)c(NC(=O)C2CCN(c3ccc(C=O)cc3)CC2)c(Cl)n1` here?
**A.** 12.8%

**Q.** With `CC(C)(CO)NC(=O)c1cc(Cl)cc(NC(=O)Cn2cnccc2=O)c1` as the compound, how does the inhibition (Thailand/16681/1984, Concentration 49.5 uM, Number of replicates 2.0, Standard deviation 0.3718016272993385 %) read?
**A.** -3.9%

**Q.** What about the inhibition (Thailand/16681/1984, Concentration 99.01 uM, Number of replicates 2.0, Standard deviation 1.0416819516575477 %) of the same compound?
**A.** -5.97%

**Q.** What about the inhibition (Thailand/16681/1984, Concentration 198.0 uM, Number of replicates 2.0, Standard deviation 1.29652000519297 %) of the same compound?
**A.** -5.4%

**Q.** With `O=Cc1ccc(N2CCC(C(=O)N3CCN(C(=O)C(F)(F)F)CC3)CC2)cc1` as the compound, how does the inhibition [1] read?
**A.** 8.59%

**Q.** How did the inhibition (Thailand/16681/1984, Concentration 49.5 uM, Number of replicates 2.0, Standard deviation 0.8615620840433298 %) turn out when `Cc1n[nH]c(CC(=O)N2CCC[C@H](n3cnc(C(N)=O)n3)C2)n1` was run?
**A.** -1.22%

**Q.** And the inhibition (Thailand/16681/1984, Concentration 99.01 uM, Number of replicates 2.0, Standard deviation 0.2938998370290156 %)?
**A.** -1.99%

**Q.** And the inhibition (Thailand/16681/1984, Concentration 198.0 uM, Number of replicates 2.0, Standard deviation 1.103757347430939 %)?
**A.** -0.94%

**Q.** With `Cn1cc(NC(=O)c2ccccc2C(F)(F)F)c(-c2cnn(C)n2)n1` as the compound, how does the inhibition (Thailand/16681/1984, Concentration 49.5 uM, Number of replicates 2.0, Standard deviation 0.32036291597833877 %) read?
**A.** -2.97%

**Q.** And the inhibition (Thailand/16681/1984, Concentration 99.01 uM, Number of replicates 2.0, Standard deviation 1.175972600606475 %)?
**A.** -3.46%

**Q.** And the inhibition (Thailand/16681/1984, Concentration 198.0 uM, Number of replicates 2.0, Standard deviation 1.0582279614459547 %)?
**A.** -3.2%

**Q.** How did the inhibition [1] turn out when `O=Cc1ccc(N2CCC(C(=O)Nc3ccc4scnc4c3)CC2)cc1` was run?
**A.** 13%

**Q.** Which results are given for `O[C@]1(C(F)(F)F)CC[C@H](CNCc2nnc3ccccn23)CC1`?
**A.** inhibition (Thailand/16681/1984, Concentration 49.5 uM, Number of replicates 2.0, Standard deviation 2.244095461971029 %): 4.51%; inhibition (Thailand/16681/1984, Concentration 99.01 uM, Number of replicates 2.0, Standard deviation 1.4092400656614155 %): 4.61%; inhibition (Thailand/16681/1984, Concentration 198.0 uM, Number of replicates 2.0, Standard deviation 2.783814769891106 %): 1.75%

**Q.** Which inhibition (Thailand/16681/1984, Concentration 49.5 uM, Number of replicates 2.0, Standard deviation 0.640305880758115 %) does the source give for `CCc1nc([C@@H](C)NC(=O)c2ccc(O)c(NC(=O)c3ccncc3F)c2C)n[nH]1` here?
**A.** -3.94%

**Q.** And the inhibition (Thailand/16681/1984, Concentration 99.01 uM, Number of replicates 2.0, Standard deviation 0.7647439452243474 %)?
**A.** -3.61%

**Q.** And the inhibition (Thailand/16681/1984, Concentration 198.0 uM, Number of replicates 2.0, Standard deviation 1.5490355987880475 %)?
**A.** -3.27%

**Q.** `Cc1cn2nnc(C(=O)N[C@H]3CCCCn4c3n[nH]c4=O)c2c(=O)[nH]1` was tested. Which inhibition (Thailand/16681/1984, Concentration 49.5 uM, Number of replicates 2.0, Standard deviation 0.2359641679366373 %) did it give?
**A.** -0.501%

**Q.** And the inhibition (Thailand/16681/1984, Concentration 99.01 uM, Number of replicates 2.0, Standard deviation 0.10523355791430405 %)?
**A.** -0.563%

**Q.** What about the inhibition (Thailand/16681/1984, Concentration 198.0 uM, Number of replicates 2.0, Standard deviation 0.06258385535382655 %) of the same compound?
**A.** -1.4%

**Q.** With `O=Cc1ccc(N2CCC(C(=O)Nc3nnc(C(F)(F)F)s3)CC2)cc1` as the compound, how does the inhibition [1] read?
**A.** 12.7%

**Q.** With `O=Cc1ccc(N2CCC(C(=O)N3CCNC(=O)C34CCCCC4)CC2)cc1` as the compound, how does the inhibition [1] read?
**A.** 13.7%

**Q.** With `CCCCN(Cc1ccc(F)cc1)C(=O)C1CCN(c2ccc(C=O)cc2)CC1` as the compound, how does the inhibition [1] read?
**A.** 16.4%

**Q.** For `COc1cc(C(=O)Nc2cnc3ccccc3c2)nc(N2CCNCC2)n1`, which inhibition (Thailand/16681/1984, Concentration 49.5 uM, Number of replicates 2.0, Standard deviation 9.540542197549359 %) is on record?
**A.** 4.46%

**Q.** What about the inhibition (Thailand/16681/1984, Concentration 99.01 uM, Number of replicates 2.0, Standard deviation 4.349736840709832 %) of the same compound?
**A.** 6.31%

**Q.** What about the inhibition (Thailand/16681/1984, Concentration 198.0 uM, Number of replicates 2.0, Standard deviation 5.514135579540427 %) of the same compound?
**A.** 7.41%

**Q.** How did the inhibition [1] turn out when `O=Cc1ccc(N2CCC(C(=O)N3CCCN(c4ccc(C(F)(F)F)cn4)CC3)CC2)cc1` was run?
**A.** 9.22%

**Q.** Which inhibition (Thailand/16681/1984, Concentration 49.95 uM, Number of replicates 2.0, Standard deviation 0.024232414845035546 %) does the source give for `Cc1cc(CO)c2cccc(Cc3cccc(NC(=O)c4cc(C(=O)O)[nH]n4)c3)c2n1` here?
**A.** 4.13%

**Q.** And the inhibition (Thailand/16681/1984, Concentration 99.9 uM, Number of replicates 2.0, Standard deviation 0.7422093740247248 %)?
**A.** 7.91%
